The supplement of paper PMC10127200
Counter-ions that a name gives are not always drawn.

Key:
Assay in all cases: Euclidean distance of Cell Painting phenotypic profile (signed KS, 77 features) to DMSO centroid (dimensionless distance); 5 or 10 uM (library dependent); higher = stronger phenotypic change vs DMSO (phenoactivity)
Settings in all cases: 48 h
786-O = tested on: 786-O
Outline: (§1)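 Five cancer lines, together with a healthy fibroblast line, received library compounds for 48 h at a library-dependent 10 or 5 uM and 0.1% DMSO final. Harmony then derived 77 features from confocal 20X images (9 fields/well) of the stained cells, scoring each as a signed Kolmogorov-Smirnov statistic against same-plate vehicle wells. After plate-position correction, correlation weighting and replicate averaging at the top dose, phenoactivity was taken as each profile's Euclidean distance to the median vehicle profile.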

A549 = tested on: A549
Outline: as §1

DU145 = tested on: DU145
Outline: as §1

FB = tested on: FB
Outline: as §1

HEPG2 = tested on: HEPG2
Outline: as §1

OVCAR4 = tested on: OVCAR4
Outline: as §1

| SMILES | Euclidean distance (786-O) | Euclidean distance (A549) | Euclidean distance (DU145) | Euclidean distance (FB) | Euclidean distance (HEPG2) | Euclidean distance (OVCAR4) |
| --- | --- | --- | --- | --- | --- | --- |
| Cc1cc([C@@H](C)Nc2ccccc2C(=O)O)c2nc(N3CCOCC3)cc(=O)n2c1 | 1 | 1.82 | 1.52 | 1.71 | 1.59 | 3.2 |
| CSc1ccc2c(c1)N(CCC1CCCCN1C)c1ccccc1S2 (configuration not stated) [Thioridazine hydrochloride] | 2.83 | 2.98 | 2.37 | 3.14 | 3.33 | 2.62 |
| N=C(N)NC(=O)Cc1c(Cl)cccc1Cl [Guanfacine Hydrochloride] | 1.58 | 0.941 | 1.05 | 1.09 | 0.41 | 0.929 |
| CC(CN(C)C)CN1c2ccccc2Sc2ccccc21 (configuration not stated) [Alimemazine Tartrate] | 1.33 | 1.55 | 1.73 | 2.43 | 2.13 | 1.33 |
| O=C(/C=C/c1ccc(O)c(O)c1)O[C@H](Cc1ccc(O)c(O)c1)C(=O)O [Rosmarinic acid] | 0.778 | 0.874 | 0.818 | 0.847 | 0.532 | 0.722 |
| O=C(O)CCCCCCCC(=O)O [Azelaic acid] | 0.8 | 1.26 | 0.798 | 0.728 | 0.834 | 0.801 |
| Cc1ccc(/C=C2/C(=O)C3(C)CCC2C3(C)C)cc1 (configuration not stated) [4-Methylbenzylidene camphor] | 1.01 | 1.2 | 0.926 | 0.895 | 0.613 | 1.22 |
| Cc1cc(C(C)(C)C)c(O)c(C)c1CC1=NCCN1 [Oxymetazoline HCl] | 1.3 | 0.82 | 0.75 | 1.1 | 1.88 | 0.83 |
| CN(C)C(=O)Nc1cccc(-c2ccc(N(C)C)cc2)c1 [Atglistatin] | 1.31 | 1.47 | 1.1 | 0.894 | 0.548 | 1.33 |
| CCCCCCCCCCCC1=C(O)C(=O)C=C(O)C1=O [Embelin] | 1.85 | 1.18 | 1.4 | 1.6 | 1.16 | 1.88 |
| Nc1nc(/C(=C/CC(=O)O)C(=O)N[C@@H]2C(=O)N3C(C(=O)O)=CCS[C@H]23)cs1 [Ceftibuten dihydrate] | 1.22 | 0.568 | 1.24 | 1.2 | 1.17 | 0.987 |
| N[C@@H](Cc1cc(I)c(Oc2cc(I)c(O)c(I)c2)c(I)c1)C(=O)O [L-Thyroxine] | 1.38 | 1.12 | 1.19 | 0.961 | 0.718 | 1.45 |
| COc1cc(C[C@H]2C(=O)OC[C@@H]2Cc2ccc(OC)c(OC)c2)ccc1O [(-)-Arctigenin] | 1.04 | 1.48 | 1.36 | 0.929 | 2.46 | 1.29 |
| CN1CCC(=C2c3ccccc3CC(=O)c3sccc32)CC1 [Ketotifen Fumarate] | 0.851 | 0.639 | 0.639 | 1.17 | 0.589 | 1.2 |
| O=S(=O)(O)CCSSCCS(=O)(=O)O [Dimesna] | 0.983 | 1.01 | 1.18 | 1.16 | 0.803 | 1.13 |
| Cc1ccc(S(=O)(=O)/C=C/C#N)cc1 | 1.7 | 1.37 | 1.36 | 3.14 | 2.05 | 2.5 |
| CNC(=O)Nc1ccc(-c2nc(N3CC4CCC(C3)O4)c3cnn(C4CCC5(CC4)OCCO5)c3n2)cc1 | 4.15 | 3.37 | 2.25 | 4.69 | 3.38 | 4.35 |
| Oc1c(I)cc(I)c2cccnc12 [Diiodohydroxyquinoline] | 1.24 | 1.68 | 0.746 | 1.01 | 0.677 | 1.2 |
| Nc1nc2[nH]cnc2c(=S)[nH]1 [Thioguanine] | 1.65 | 2.5 | 1.48 | 0.807 | 3.13 | 2.12 |
| COc1cc2c(cc1OC)C(=O)C(CC1CCN(Cc3ccccc3)CC1)C2 (configuration not stated) [Donepezil] | 0.813 | 1.25 | 0.73 | 0.785 | 1.27 | 1.27 |
| CCN(CC)CCOC(=O)C1(C2CCCCC2)CCCCC1 [Dicyclomine HCl] | 1.23 | 1.1 | 1.39 | 1.16 | 1.04 | 1.43 |
| CCOc1ccc(Cc2cc([C@@H]3O[C@H](CO)[C@@H](O)[C@H](O)[C@H]3O)ccc2Cl)cc1 [Dapagliflozin] | 1.1 | 1.19 | 1.1 | 1.39 | 0.432 | 1.01 |
| Cc1cc2ncc(C(=O)NCC(C)(C)NCC(=O)N3CCC[C@H]3C#N)cn2n1 [Anagliptin] | 1.08 | 1.14 | 1.17 | 1.29 | 0.393 | 1.17 |
| CNC(=O)[C@H](Cc1ccccc1)NC(=O)[C@H](CC(C)C)[C@H](CSc1cccs1)C(=O)NO [Batimastat (BB-94)] | 1.52 | 1.51 | 1.25 | 1.68 | 2.06 | 1.53 |

| SMILES | Euclidean distance (786-O) | Euclidean distance (A549) | Euclidean distance (DU145) | Euclidean distance (FB) | Euclidean distance (HEPG2) | Euclidean distance (OVCAR4) |
| --- | --- | --- | --- | --- | --- | --- |
| O=C(Nc1cnn2ccc(N3CCC[C@@H]3c3cc(F)ccc3F)nc12)N1CC[C@H](O)C1 [Larotrectinib (LOXO-101) sulfate] | 0.597 | 0.899 | 1.05 | 0.634 | 0.551 | 1.27 |
| CN(C)C(=O)[C@H](O)[C@H](Cc1ccccc1)NC(=O)c1cc2cc(Cl)ccc2[nH]1 | 0.476 | 0.757 | 0.712 | 1.01 | 1.05 | 0.908 |
| CN(C)CCc1c[nH]c2ccc(C[C@H]3COC(=O)N3)cc12 [Zolmitriptan] | 1.26 | 1.23 | 1.25 | 0.876 | 0.663 | 1.74 |
| CNC(=O)c1ccc(-c2cnc3ncc(Cc4ccc5ncccc5c4)n3n2)cc1F | 1.36 | 0.853 | 0.871 | 0.899 | 0.745 | 0.726 |
| COc1ccc(C(=O)c2ccccc2)c(O)c1 [Oxybenzone] | 1.07 | 0.943 | 0.824 | 1.34 | 0.753 | 1.32 |
| Cc1nc(N(C)C(=O)Cc2ccc(-c3ccccn3)cc2)sc1S(N)(=O)=O [Pritelivir (BAY 57-1293)] | 0.793 | 0.531 | 1.07 | 0.872 | 0.577 | 0.834 |
| O=[N+]([O-])c1ccc2c(c1)S(=O)(=O)C=C2 [Stattic] | 5.16 | 2.51 | 2.61 | 3.89 | 1.16 | 4.56 |
| CCOC(=O)C1=C(COCCN)NC(C)=C(C(=O)OC)[C@@H]1c1ccccc1Cl [Levamlodipine] | 0.971 | 0.702 | 0.684 | 1.12 | 0.978 | 0.931 |
| O=C(NOC[C@H](O)CO)c1ccc(F)c(F)c1Nc1ccc(I)cc1F | 3.1 | 2.57 | 3.66 | 3.5 | 2.03 | 2.63 |
| Cn1cc(C(=O)[C@@H]2CCc3[nH]cnc3C2)c2ccccc21 [Ramosetron Hydrochloride] | 1.07 | 0.965 | 0.791 | 1.34 | 0.731 | 1.41 |
| OC1CN(CCCOCCc2ccc3sccc3c2)C1 [Edonerpic maleate] | 0.947 | 0.582 | 0.87 | 1.18 | 0.525 | 0.97 |
| COc1cnc(-n2cnc(C)n2)c2[nH]cc(C(=O)C(=O)N3CCN(C(=O)c4ccccc4)CC3)c12 | 1.35 | 0.841 | 0.792 | 0.569 | 1.32 | 0.969 |
| c1ccc(-c2[nH]ncc2-c2ccnc3ccccc23)nc1 | 0.643 | 0.916 | 0.92 | 1.27 | 1.24 | 0.931 |
| NC(=O)c1cn(Cc2c(F)cccc2F)nn1 [Rufinamide] | 1.34 | 1.42 | 0.931 | 1.23 | 0.473 | 1.4 |
| COc1cc2c(cc1OC)[C@@H]1Cc3ccc(OC)c(OC)c3CN1CC2 [Tetrahydropalmatine] | 0.584 | 0.856 | 0.447 | 0.696 | 0.585 | 0.757 |
| CC(C)CCNC(=O)[C@H](CC(C)C)NC(=O)[C@H]1O[C@@H]1C(=O)O [Loxistatin Acid (E-64C)] | 1.6 | 2.18 | 1.48 | 1.04 | 1.44 | 1.5 |
| O=C(Nc1ncc(SCCN2CCCC2)s1)[C@]1(c2ccc(S(=O)(=O)C3CC3)cc2)C[C@H]1C1CCCCC1 | 5.07 | 2.38 | 3.02 | 3.03 | 3.45 | 1.44 |
| O=C(CSc1nc2c(c(=O)n1-c1ccccc1)SCC2)Nc1ccc(-c2ccccc2)cn1 | 1.36 | 1.81 | 1.11 | 0.832 | 1.42 | 0.588 |
| O=C(O)c1cc(-c2ccc(F)cc2F)ccc1O [Diflunisal] | 1.47 | 0.745 | 1.05 | 1.06 | 0.706 | 1.71 |
| COc1ccc(C(=O)CC(=O)c2ccc(C(C)(C)C)cc2)cc1 [Avobenzone] | 1.41 | 0.547 | 0.714 | 1.02 | 0.762 | 0.989 |
| C=C1CC[C@H](O)C/C1=C/C=C1\CCC[C@]2(C)[C@@H]([C@H](C)/C=C/[C@H](C)C(C)C)CC[C@@H]12 [Vitamin D2] | 2.59 | 0.759 | 5.76 | 1.38 | 2.02 | 2.05 |
| N#CC1(c2ccc(NC(=O)c3cccnc3NCc3ccncc3)cc2)CCCC1 [Apatinib] | 0.955 | 1.12 | 0.92 | 2.3 | 1.34 | 0.799 |
| Cn1c(=O)cc(N2CCC[C@@H](N)C2)n(Cc2cc(F)ccc2C#N)c1=O [Trelagliptin] | 0.94 | 0.495 | 0.985 | 0.998 | 0.668 | 0.953 |
